# Active and inactive are the calls of the source. How the source made its calls: active means hit-call score of the fitted dose curve at least 0.9, where 1 is the maximum; inactive means score below 0.9.
# How the values were obtained:
# [1] = read-out: TIMP metallopeptidase inhibitor 1 (TIMP1), TIMP1 (gene 7076); experiment: BSK_hDFCGF_TIMP1: BioMAP Diversity Plus: hDFCGF Assay for TIMP metallopeptidase inhibitor 1 (TIMP1) Biomarker Activity (AID 2283062); details: primary human foreskin fibroblasts; actives raise or lower the signal
# Summary of the method: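 Primary human foreskin fibroblasts in the hDFCGF system were dosed with compound for 24 h, then TIMP-1 was measured by ELISA. Activity was fitted bidirectionally relative to DMSO control; parallel SRB staining assessed cytotoxicity.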
# [2] = read-out: Matrix Metallopeptidase 1 (MMP1), MMP1 (gene 4312); experiment: BSK_hDFCGF_MMP1: BioMAP Diversity Plus: hDFCGF Assay for Matrix Metallopeptidase 1 (MMP1) Biomarker Activity (AID 2283064); details: primary human foreskin fibroblasts; actives raise or lower the signal
# Summary of the method: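 ELISA read-out of MMP1 from human foreskin fibroblasts (primary skin cells), 24 h post-dose. Gain or loss of signal was fitted bidirectionally versus DMSO negative control; cytotoxicity was checked by SRB in parallel cultures.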
# [3] = read-out: Vascular cell adhesion molecule 1 (VCAM1), VCAM1 (gene 7412); experiment: BSK_hDFCGF_VCAM1: BioMAP Diversity Plus: hDFCGF Assay for Vascular cell adhesion molecule 1 (VCAM1) Biomarker Activity (AID 2283065); details: primary human foreskin fibroblasts; actives raise or lower the signal
# Summary of the method: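 Primary human foreskin fibroblasts (hDFCGF system) were dosed with chemical and VCAM-1 was measured by ELISA 24 h later. Bidirectional curve fitting used DMSO as negative control and activity baseline.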
# [4] = read-out: Plasminogen activator inhibitor-1 (PAI1), SERPINE1 (gene 5054); experiment: BSK_hDFCGF_PAI1: BioMAP Diversity Plus: hDFCGF Assay for Plasminogen activator inhibitor-1 (PAI1) Biomarker Activity (AID 2283066); details: primary human foreskin fibroblasts; actives raise or lower the signal
# Summary of the method: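 Fibroblasts from human foreskin were treated with test chemical. After 24 h, PAI-1 was measured by ELISA. Activity was fitted in both directions relative to DMSO.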
# [5] = read-out: Intercellular Adhesion Molecule 1 (ICAM1), ICAM1 (gene 3383); experiment: BSK_KF3CT_ICAM1: BioMAP Diversity Plus: KF3CT Assay for Intercellular Adhesion Molecule 1 (ICAM1) Biomarker Activity (AID 2283067); details: primary human keratinocytes with fibroblasts; actives raise or lower the signal
# Summary of the method: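 Human keratinocyte plus foreskin fibroblast primary co-culture was exposed to chemical for 24 h. ICAM-1 was then quantified by ELISA, and the data were fit bidirectionally against DMSO as the negative control and baseline.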
# [6] = read-out: Interferon-gamma inducible Protein 10 (IP10), CXCL10 (gene 3627); experiment: BSK_KF3CT_IP10: BioMAP Diversity Plus: KF3CT Assay for Interferon-gamma inducible Protein 10 (IP10) Biomarker Activity (AID 2283068); details: primary human keratinocytes with fibroblasts; actives raise or lower the signal
# Summary of the method: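 ELISA read-out of IP-10 after 24 h chemical dosing of human skin primary co-culture (keratinocytes, foreskin fibroblasts). Gain or loss of signal relative to DMSO, bidirectional curve fit.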
# [7] = BSK_KF3CT_SRB: Viability Assessment in the BioMAP Diversity Plus: KF3CT Assay (AID 2283069); details: primary human keratinocytes with fibroblasts;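 further: total protein by sulforhodamine B staining as a cytotoxicity measure; read 24 h after compound addition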
# Summary of the method: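 SRB read-out at 560 nm (0.1% stain, TCA-fixed cells) gauges overt cytotoxicity in a human skin keratinocyte–fibroblast co-culture 24 h post-dosing. Signal change was fitted bidirectionally relative to DMSO control.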
# [8] = read-out: Interleukin-1 alpha (IL1a), IL1A (gene 3552); experiment: BSK_KF3CT_IL1a: BioMAP Diversity Plus: KF3CT Assay for Interleukin-1 alpha (IL1a) Biomarker Activity (AID 2283070); details: primary human keratinocytes with fibroblasts; actives raise or lower the signal
# Summary of the method: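 Primary skin co-culture (keratinocytes, foreskin fibroblasts), 24 h exposure; ELISA for IL-1a; bidirectional curve fit vs DMSO.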
# [9] = read-out: TIMP metallopeptidase inhibitor 2 (TIMP2), TIMP2 (gene 7077); experiment: BSK_KF3CT_TIMP2: BioMAP Diversity Plus: KF3CT Assay for TIMP metallopeptidase inhibitor 2 (TIMP2) Biomarker Activity (AID 2283071); details: primary human keratinocytes with fibroblasts; actives raise or lower the signal
# Summary of the method: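 Chemicals were dosed onto human skin primary co-cultures of keratinocytes and foreskin fibroblasts, and TIMP-2 was measured by ELISA after 24 hours. Activity in either direction was fitted relative to DMSO.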
# [10] = read-out: Transforming growth factor beta 1 (TGFb1), TGFB1 (gene 7040); experiment: BSK_KF3CT_TGFb1: BioMAP Diversity Plus: KF3CT Assay for Transforming growth factor beta 1 (TGFb1) Biomarker Activity (AID 2283072); details: primary human keratinocytes with fibroblasts; actives raise or lower the signal
# Summary of the method: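 KF3CT co-culture (keratinocytes + fibroblasts), 24 h exposure → TGF-b1 ELISA → bidirectional fit, DMSO = baseline. Parallel SRB total-protein staining (0.1% SRB, 10% TCA fixation, 560 nm) for cytotoxicity.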
# [11] = read-out: C-C motif chemokine 2 (Homo sapiens) (UniProt P13500); experiment: BSK_KF3CT_MCP1: BioMAP Diversity Plus: KF3CT Assay for Monocyte Chemoattractant Protein 1 (MCP1/CCL2) Biomarker Activity (AID 2283073); details: primary human keratinocytes with fibroblasts; actives raise or lower the signal
# Summary of the method: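 Human keratinocyte plus foreskin fibroblast primary co-culture exposed to chemical for 24 h. MCP-1 levels measured by ELISA. Bidirectional curve fitting relative to DMSO negative control as baseline.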
# [12] = read-out: Matrix Metallopeptidase 9 (MMP9), MMP9 (gene 4318); experiment: BSK_KF3CT_MMP9: BioMAP Diversity Plus: KF3CT Assay for Matrix Metallopeptidase 9 (MMP9) Biomarker Activity (AID 2283074); details: primary human keratinocytes with fibroblasts; actives raise or lower the signal
# Summary of the method: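 ELISA read-out of MMP-9 at 24 h post-dosing in a co-culture of human skin keratinocytes and foreskin fibroblasts. Gain or loss of signal was fitted in both directions against DMSO.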
# [13] = read-out: urokinase plasminogen activator (uPA), PLAU (gene 5328); experiment: BSK_KF3CT_uPA: BioMAP Diversity Plus: KF3CT Assay for urokinase plasminogen activator (uPA) Biomarker Activity (AID 2283075); details: primary human keratinocytes with fibroblasts; actives raise or lower the signal
# Summary of the method: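 Skin co-culture (keratinocytes + foreskin fibroblasts), human primary; 24 h post-dose; uPA by ELISA; gain/loss fit vs DMSO baseline.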
# CD40, CD40 (gene 958) = experiment: BSK_LPS_CD40: BioMAP Diversity Plus: LPS Assay for CD40 Biomarker Activity (AID 2283076); details: primary human HUVEC with PBMC; actives raise or lower the signal
# Summary of the method: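 Primary human umbilical vein endothelial cells co-cultured with peripheral blood mononuclear cells, LPS-stimulated, were dosed with chemical and read 24 h later. CD40 levels were measured by ELISA and fitted bidirectionally against DMSO as negative control and baseline.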
# [14] = read-out: E-selectin (Homo sapiens) (UniProt P16581); experiment: BSK_LPS_Eselectin: BioMAP Diversity Plus: LPS Assay for Eselectin Biomarker Activity (AID 2283077); details: primary human HUVEC with PBMC; actives raise or lower the signal
# Summary of the method: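 Human umbilical vein endothelial cells co-cultured with peripheral blood mononuclear cells under LPS stimulation; E-selectin measured by ELISA 24 h after chemical dosing. Activity fitted bidirectionally against DMSO as negative control and baseline.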
# [15] = read-out: Interleukin-8 (IL8), CXCL8 (gene 3576); experiment: BSK_LPS_IL8: BioMAP Diversity Plus: LPS Assay for Interleukin-8 (IL8) Biomarker Activity (AID 2283078); details: primary human HUVEC with PBMC; actives raise or lower the signal
# Summary of the method: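 Human umbilical vein endothelial cells co-cultured with PBMC were stimulated with LPS; IL-8 levels were measured by ELISA 24 h after chemical dosing. Activity was fitted bidirectionally against DMSO as negative control and baseline.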
# [16] = BSK_LPS_SRB: Viability Assessment in the BioMAP Diversity Plus: LPS Assay (AID 2283079); details: primary human HUVEC with PBMC;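 further: total protein by sulforhodamine B absorbance as a cytotoxicity measure; measured one day after compound addition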
# Summary of the method: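 Human umbilical vein endothelial cells co-cultured with PBMC (LPS system) were dosed for 24 h. Total protein was stained with 0.1% sulforhodamine B after 10% TCA fixation, read at 560 nm, and fitted bidirectionally against DMSO baseline.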
# [17] = read-out: Interleukin-1 alpha (IL1a), IL1A (gene 3552); experiment: BSK_LPS_IL1a: BioMAP Diversity Plus: LPS Assay for Interleukin-1 alpha (IL1a) Biomarker Activity (AID 2283080); details: primary human HUVEC with PBMC; actives raise or lower the signal
# Summary of the method: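 Human umbilical vein endothelial cells co-cultured with peripheral blood mononuclear cells were LPS-stimulated and exposed to test chemicals for 24 h. IL-1 alpha was quantified by ELISA, with bidirectional curve fitting against DMSO as the negative control and baseline.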
# [18] = read-out: Monocyte Chemoattractant Protein-1 (MCP1), CCL2 (gene 6347); experiment: BSK_LPS_MCP1: BioMAP Diversity Plus: LPS Assay for Monocyte Chemoattractant Protein-1 (MCP1) Biomarker Activity (AID 2283081); details: primary human HUVEC with PBMC; actives raise or lower the signal;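 on AC50: co-culture stimulated with LPS; secreted MCP-1 protein quantified by ELISA in culture supernatant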
# Summary of the method: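 HUVEC plus PBMC co-culture (human primary cells, LPS system) exposed to test chemical for 24 h; MCP-1 measured by ELISA. Bidirectional curve fitting against DMSO baseline; parallel SRB total-protein staining flags overt cytotoxicity.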
# Sequence of E-selectin (Homo sapiens) (P16581 whole entry, looked up): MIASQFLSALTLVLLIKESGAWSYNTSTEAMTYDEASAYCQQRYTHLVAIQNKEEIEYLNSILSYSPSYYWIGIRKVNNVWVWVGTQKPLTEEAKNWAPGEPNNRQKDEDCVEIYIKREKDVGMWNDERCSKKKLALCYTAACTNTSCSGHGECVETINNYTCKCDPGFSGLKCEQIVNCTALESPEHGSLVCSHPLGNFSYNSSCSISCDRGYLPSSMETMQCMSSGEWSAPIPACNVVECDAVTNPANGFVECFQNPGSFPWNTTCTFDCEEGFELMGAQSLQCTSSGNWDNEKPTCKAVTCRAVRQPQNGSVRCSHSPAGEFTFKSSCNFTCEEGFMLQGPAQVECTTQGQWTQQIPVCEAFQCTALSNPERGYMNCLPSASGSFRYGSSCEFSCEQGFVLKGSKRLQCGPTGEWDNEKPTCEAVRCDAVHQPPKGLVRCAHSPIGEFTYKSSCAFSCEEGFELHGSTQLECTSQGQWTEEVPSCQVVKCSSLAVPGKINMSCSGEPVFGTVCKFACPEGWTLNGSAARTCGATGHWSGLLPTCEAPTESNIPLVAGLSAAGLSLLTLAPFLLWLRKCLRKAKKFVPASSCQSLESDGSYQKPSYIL
structure (smiles),measurement,setting,value
CN1CCCC1=O,outcome,[1],inactive
same,outcome,[2],inactive
same,outcome,[3],inactive
same,outcome,[4],inactive
same,outcome,[5],inactive
same,outcome,[6],inactive
same,outcome,[7],inactive
same,outcome,[8],inactive
same,outcome,[9],inactive
same,outcome,[10],inactive
same,outcome,[11],inactive
same,outcome,[12],inactive
same,outcome,[13],inactive
same,outcome,"CD40, CD40 (gene 958)",inactive
same,outcome,[14],inactive
same,outcome,[15],inactive
same,outcome,[16],inactive
same,outcome,[17],inactive
same,outcome,[18],inactive
CNCc1cc(F)ccc1Oc1ccc(Cl)c(Cl)c1,outcome,[1],inactive
same,outcome,[2],inactive
same,outcome,[3],inactive
same,outcome,[4],inactive
same,outcome,[5],inactive
same,outcome,[6],inactive
same,outcome,[7],inactive
same,outcome,[8],inactive
same,outcome,[9],inactive
same,outcome,[10],inactive
same,outcome,[11],inactive
same,outcome,[12],inactive
same,AC50,[13],30.5 µM (active)
same,AC50,"CD40, CD40 (gene 958)",15 µM (active)
same,outcome,[14],inactive
same,AC50,[15],15.7 µM (active)
same,AC50,[16],30 µM (active)
same,outcome,[17],inactive
same,AC50,[18],26.2 µM (active)
CCCCc1ccc2c(n1)[C@@H](c1ccc(OC)cc1C[C@H](C)C(=O)O)[C@H](C(=O)O)[C@H]2c1ccc2c(c1)OCO2,outcome,[1],inactive
same,outcome,[2],inactive
same,outcome,[3],inactive
same,outcome,[4],inactive
same,outcome,[5],inactive
same,outcome,[6],inactive
same,outcome,[7],inactive
same,outcome,[8],inactive
same,outcome,[9],inactive
same,outcome,[10],inactive
same,outcome,[11],inactive
same,outcome,[12],inactive
same,outcome,[13],inactive
same,outcome,"CD40, CD40 (gene 958)",inactive
same,outcome,[14],inactive
same,outcome,[15],inactive
same,outcome,[16],inactive
same,outcome,[17],inactive
same,outcome,[18],inactive
O=[N+]([O-])C(CO)(CO)CO,outcome,[1],inactive
same,outcome,[2],inactive
same,outcome,[3],inactive
same,outcome,[4],inactive
same,outcome,[5],inactive
same,outcome,[6],inactive
same,outcome,[7],inactive
same,outcome,[8],inactive
same,outcome,[9],inactive
same,outcome,[10],inactive
same,outcome,[11],inactive
same,outcome,[12],inactive
same,outcome,[13],inactive
same,outcome,"CD40, CD40 (gene 958)",inactive
same,outcome,[14],inactive
same,outcome,[15],inactive
same,outcome,[16],inactive
same,outcome,[17],inactive
same,outcome,[18],inactive
